Screening results: PubChem BioAssay, Broad Institute
T cruzi growth-1 – blocks T. cruzi growth in NIH3T3 culture; inhibition, % at 8.34 µM; T. cruzi beta-gal in NIH3T3, GalScreen luminescence, 90 h; AID 624255; 77,000 compounds, 5.9% hits;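 active = mean inhibition above about 93%, with at least 55% of replicates each passing it, limit read from the data, passing the limit was not always enough; inconclusive = only one of those two conditions holds; inactive = neither condition holds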
C diff growth – C. difficile growth inhibition | Clostridium difficile clinical isolate growth, OD600, 24 h; hits give low values | growth activity, negative = inhibition, % at 16 µg/mL (by protocol) | 86,000 compounds, 0.25% hits | AID 1259249;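 active = mean growth activity at or below -80% and every replicate also at or below -80%; inconclusive = mean at or below -80% but some replicate above -80%; inactive = mean growth activity above -80%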
Pf Dd2 inh – inhibitors of Plasmodium falciparum Dd2 growth; P. falciparum Dd2 growth, SYBR Green, 72 h; hits give low values; activity change, % at 10 µM; 94,000 compounds, 2.3% hits; in the data active = activity change below about -80%; inconclusive = no clear call, values can overlap the other calls
T cruzi growth-2 – blocks T. cruzi growth in NIH3T3 host cells; shares compounds with T cruzi growth-1; T. cruzi beta-gal in NIH3T3, GalScreen luminescence, 90 h; inhibition, % at 8.35 µM; 5,600 compounds, 72% hits;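 active = mean replicate inhibition above about 95% and at least 55% of replicates individually reaching it, limit read from the data; inconclusive = only one of the two criteria is met; inactive = neither criterion is met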
T cruzi growth-3 – Trypanosoma cruzi proliferation inhibition; shares compounds with T cruzi growth-1; T. cruzi beta-gal in NIH3T3, GalScreen luminescence, 90 h; inhibition, % at 2.09 µM; 5,600 compounds, 21% hits; AID 651740;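 active = mean inhibition above about 95%, with at least 55% of replicates also reaching it, limit read from the data; inconclusive = meets just one of the two conditions; inactive = meets neither condition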
NIH3T3 tox – NIH/3T3 (mouse) viability loss; shares compounds with T cruzi growth-1; NIH/3T3 viability, CellTiter-Glo ATP luminescence, 90 h; cytotoxicity (signal decrease), % at 8.35 µM; 5,600 compounds, 14% hits; AID 651742;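 active = mean signal decrease across replicates above about 35% based on untreated-well scatter, with enough replicates individually passing, limit read from the data; inconclusive = no rule stated though some were filed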
3T3 cytotox 2 – cytotoxicity in mouse NIH/3T3 fibroblasts; shares compounds with T cruzi growth-1; NIH/3T3 viability, CellTiter-Glo ATP luminescence, 90 h; inhibition, % at 24.9 µM; 5,600 compounds, 56% hits;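 active = mean loss of cell viability signal at or above a set limit, and enough replicates individually reaching it; inconclusive = meets only the mean limit or only the replicate share; inactive = meets neither condition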
Of the large screens only hits and unclear results are named; the others gave an inactive call (follow-up assays come after a bar, where shown). In the library only some 6.8% were active in any assay of this set; here they are far more common.

CCCC#Cc1ccc([C@@H]2[C@H]3CN(C(=O)c4ccc5c(c4)OCO5)CCCCN3[C@H]2CO)cc1	none
C[C@H](CO)N1C[C@H](C)[C@@H](CN(C)S(=O)(=O)c2ccccc2F)Oc2cc(C#Cc3ccccc3)ccc2S1(=O)=O	T cruzi growth-1 123.3 | T cruzi growth-2 107.2 | T cruzi growth-3 116.1 | NIH3T3 tox inactive | 3T3 cytotox 2 inconclusive
O=C(C[C@H]1CC[C@H]2[C@@H](COC[C@H](O)CN2Cc2ccncc2)O1)NCc1ccccc1Cl	none (no result: T cruzi growth-1)
CC(C)C#Cc1ccc2c(c1)O[C@H](CN(C)Cc1ccncc1)[C@H](C)CN([C@H](C)CO)S2(=O)=O	T cruzi growth-1 101 | T cruzi growth-2 99 | T cruzi growth-3 inactive | NIH3T3 tox inconclusive | 3T3 cytotox 2 50
N#C[C@H]1[C@@H](c2ccc(C3=CCCCC3)cc2)[C@@H](CO)N1C(=O)c1ccccn1	T cruzi growth-1 103 | T cruzi growth-2 104 | T cruzi growth-3 117 | NIH3T3 tox inactive | 3T3 cytotox 2 105
O=S(=O)(N[C@H]1CC[C@@H](CCn2cc(C3(O)CCCC3)nn2)O[C@@H]1CO)c1ccc(Cl)cc1	none (no result: C diff growth)
C[C@@H]1CCCCO[C@H](CN(C)C(=O)Nc2cccc3ccccc23)[C@H](C)CN([C@@H](C)CO)C(=O)c2cc(NC(=O)c3ccccc3)ccc2O1	T cruzi growth-1 101 | T cruzi growth-2 109 | T cruzi growth-3 inactive | NIH3T3 tox inactive | 3T3 cytotox 2 inactive
CCNC(=O)C[C@H]1CC[C@H]2[C@@H](COC[C@@H](O)CN2Cc2ccc(Cl)c(Cl)c2)O1	none (no result: C diff growth)
C[C@H]1CN([C@@H](C)CO)C(=O)c2cc(C3=CCCC3)cnc2O[C@H]1CN(C)C(=O)C1CC1	none (no result: C diff growth)
CNC(=O)C[C@@H]1CC[C@H]2[C@H](COc3ccc(NC(=O)NC(C)C)cc3C(=O)N2C)O1	none
C[C@H]1CCCCO[C@H](CN(C)C(=O)Nc2cccc3ccccc23)[C@@H](C)CN([C@@H](C)CO)C(=O)c2cc(NC(=O)Nc3ccccc3)ccc2O1	T cruzi growth-1 inconclusive | T cruzi growth-2 106 | T cruzi growth-3 113 | NIH3T3 tox inactive | 3T3 cytotox 2 inactive
N#C[C@H]1[C@@H](c2ccc(/C=C/c3ccccc3)cc2)[C@@H](CO)N1C(=O)C1CC1	T cruzi growth-1 inconclusive | T cruzi growth-2 106 | T cruzi growth-3 inactive | NIH3T3 tox inactive | 3T3 cytotox 2 35
N#C[C@@H]1N[C@@H](CO)[C@H]1c1ccc(C#Cc2ccc(F)cc2)cc1	T cruzi growth-1 inconclusive | T cruzi growth-2 inactive | T cruzi growth-3 inactive | NIH3T3 tox inactive | 3T3 cytotox 2 inactive
C[C@@H]1CCCCO[C@@H](CN(C)Cc2ccc(C(F)(F)F)cc2)[C@@H](C)CN([C@H](C)CO)C(=O)c2cc(NC(=O)CCCN(C)C)ccc2O1	none
C[C@H]1CCCCO[C@H](CN(C)C(=O)Nc2ccc3c(c2)OCO3)[C@@H](C)CN([C@@H](C)CO)C(=O)c2cc(NC(=O)Nc3ccc(C(F)(F)F)cc3)ccc2O1	Pf Dd2 inh inconclusive
Cc1noc(C)c1NC(=O)Nc1ccc2c(c1)C(=O)N(C)[C@@H]1CC[C@@H](CC(=O)NCc3ccc(Cl)cc3)O[C@H]1CO2	none (no result: Pf Dd2 inh)
CN(C)c1ccc2c(c1)[C@@H]1C[C@@H](CC(=O)NCc3ccc(Oc4ccccc4)cc3)O[C@H](CO)[C@@H]1O2	none
C[C@H]1CN([C@@H](C)CO)C(=O)c2cccc(NC(=O)c3ccncc3)c2O[C@@H]1CN(C)Cc1ccc2c(c1)OCO2	T cruzi growth-1 100 | T cruzi growth-2 inactive | T cruzi growth-3 inactive | NIH3T3 tox inactive | 3T3 cytotox 2 inactive
C[C@@H]1CN([C@H](C)CO)C(=O)c2cc(NC(=O)CCN3CCOCC3)ccc2O[C@@H]1CN(C)Cc1ccc(-c2ccccc2)cc1	none
CCC(=O)N1C[C@H](C)[C@@H](OC)CN(C)C(=O)c2cc(NC(=O)Nc3ccccc3)ccc2OC[C@H]1C	none (no result: C diff growth)
CC(C)(C)[C@H]1C=C(C(=O)N2CCCCCCC2)O[C@@H](OCc2ccc(CO)cc2)C1	none (no result: T cruzi growth-1, Pf Dd2 inh)
N#C[C@H]1N[C@H](CO)[C@@H]1c1ccc(C#CC2CCCC2)cc1	none
Cn1cnc(S(=O)(=O)N2CC[C@@H]3[C@H](CO)Nc4ccc(-c5ccccc5)cc4[C@@H]32)c1	T cruzi growth-1 101 | T cruzi growth-2 102 | T cruzi growth-3 inactive | NIH3T3 tox inactive | 3T3 cytotox 2 inactive
